Screening data from PubChem BioAssay.
DT40 TDP1 CPT – qHTS for Inhibitors of human tyrosyl-DNA phosphodiesterase 1 (TDP1): qHTS in cells in presence of CPT; chicken DT40 Tdp1-/-;hTDP1 cells + 20 nM CPT, ATP luminescence, 48 h; Potency, µM (top dose mostly 46.2 µM), for inactives: top-dose activity change, negative = growth inhibition, actives largely listed as inhibitors; 420,000 compounds, 12% hits; AID 686979, 2013; further: potency means the concentration at half of the fitted maximal effect; nearly all actives have a fitted effect of over 55% in size
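Cell growth measured by CellTiter-Glo luminescence after a minimum 48 h, 37 C compound exposure with 20 nM CPT in Tdp1-knockout DT40 cells stably expressing hTDP1, seeded 400/well; qHTS titration format.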
TDP1 cell noCPT – qHTS for Inhibitors of human tyrosyl-DNA phosphodiesterase 1 (TDP1): qHTS in cells in absence of CPT; DT40 Tdp1-/- hTDP1 cells, no CPT, ATP luminescence, 48 h; Potency, µM (titrated, usually from 46.2 µM), for inactives: top-dose activity change, negative = growth inhibition, actives largely listed as inhibitors; 420,000 compounds, 15% hits; further: potency means the concentration at half of the fitted maximal effect; nearly all actives have a fitted effect of over 55% in size
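Chicken DT40 Tdp1-/- cells stably complemented with human TDP1 were seeded at 400 cells/well with DMSO in place of 20 nM camptothecin. After compound pinning, cells grew at least 48 hr at 37 °C; viability read by CellTiter-Glo luminescence.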
HT1080 IDH1KD tx – qHTS for induction of synthetic lethality in tumor cells producing 2HG: qHTS for the HT-1080-IDH1KD cell line. 360,000 compounds, 2% hits. Potency, µM (top dose mostly 46.1 µM), for the others: at the highest dose activity, negative = toxicity, usual class: cytotoxic. AID 686971, 2013. HT-1080 IDH1 knockdown viability, ATP luminescence, 48 h;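 further: potency means the concentration at half of the fitted maximal effect; 0% = DMSO wells and -100% = cell-free medium wells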
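Luminescent ATP read-out (CellTiter-Glo, 10 min at room temperature) after 48 h compound exposure at 37 °C gave viability of IDH1-knockdown HT-1080 cells. Activity was normalised to DMSO and cell-free wells, then fitted as concentration-response curves.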
HT1080NT lethal – qHTS for induction of synthetic lethality in tumor cells producing 2HG: qHTS for the HT-1080-NT fibrosarcoma cell line; 360,000 compounds, 1.6% hits; HT-1080-NT fibrosarcoma viability, CellTiter-Glo ATP luminescence, 48 h; Potency, µM (titrated, usually from 46.1 µM), for inactives: at the highest dose activity, negative = less viability, most hits filed as cytotoxic;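 further: NT is the 2HG producing partner of a matched IDH1 knockdown line; potency means the concentration at half of the fitted maximal effect; 0% = DMSO-treated cells and -100% = media-only wells without cells; nearly all actives have a fitted effect of over 55% in size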
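750 cells/well, RPMI + 5% FBS; 2 h settle, compound pin-transfer, 48 h at 37 degrees C. CellTiter-Glo 10 min RT, luminescence. Normalized to DMSO and media-only wells.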
IL1B secr inh – qHTS for Inhibitors of Inflammasome Signaling: IL-1-beta AlphaLISA Primary Screen. 360,000 compounds, 4.7% hits. THP-1 LPS/ATP IL-1B secretion, AlphaLISA, 16 h; hits give low values. activity change, % at 57.5 µM; in the data active means activity change below about -50%; inconclusive means mostly about -30% to -49%
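Secreted IL-1B measured by AlphaLISA bead assay after 16 h compound exposure of THP-1 cells; compounds (final up to 57.5 uM) added 1 h before LPS (250 ng/mL) and ATP (1.25 mM) stimulation; lower signal means less secretion.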
The depositor's hits bear a star; ? = inconclusive; · = not tested or not shown. A selection: hits, their analogues and other compounds. The true share with any hit is near 19%. Unless noted, the call rests on the fitted dose curve; in most records, active means well fitted curve in the direction sought with a large enough effect; inconclusive means small, poorly fitted or top-dose-only effect, or another doubt; inactive means no such curve, though single readings can be large; an effect the other way counts as inactive or inconclusive. Unless noted, on the % scale 0 is the no-effect control and ±100 the full control effect.

SMILES	DT40 TDP1 CPT	TDP1 cell noCPT	HT1080 IDH1KD tx	HT1080NT lethal	IL1B secr inh
O=C(Nc1ccccc1)c1ccc2c(c1)CCN2S(=O)(=O)c1ccccc1	?	?	-8.5%	-0.4%	-21.9
COc1ccc(Cn2nnc(C(=O)Nc3cc(OC)ccc3OC)c2N)cc1	18.4µM*	?	·	·	·
Cc1ccc(C(=O)N/C(=C\c2cccs2)C(=O)NCc2ccncc2)cc1	?	-0.2%	-1.9%	-12.3%	-0.4
CN1CCN(C(=O)c2cc3ccccc3oc2=O)CC1	4.3%	-0.7%	24.0%	23.4%	28.6
COc1ccccc1C(=O)NCC1CCN(c2ccc(S(=O)(=O)N3CCOCC3)cc2)CC1	20.6µM*	23.1µM*	-24.1%	-9.1%	-3.4
Cc1ccnc2c([N+](=O)[O-])cccc12	22.4µM*	?	·	·	·
CCOC(=O)c1[nH]c2ccc(F)cc2c1NC(=O)C(C)N1CCc2cc(OC)c(OC)cc2C1 (stereo not given)	?	?	16.4µM*	?	0.1
CCCC(=O)NC(c1ccccc1Cl)c1ccc2cccnc2c1O (stereo not given)	3.26µM*	5.17µM*	?	?	107.5
O=S(=O)(Nc1nc2ccccc2nc1Nc1ccc(N2CCOCC2)cc1)c1cc(Cl)ccc1Cl	?	13µM*	23.4%	18.9%	31.8
O=[N+]([O-])c1cc(S(=O)(=O)Nc2cccc(Cl)c2)ccc1N/N=C/c1ccc(N2CCOCC2)cc1	?	10.3µM*	6.7%	0.0%	5.3
CCc1sc(C(=O)NCCc2ccc(S(N)(=O)=O)cc2)cc1Br	?	16.4µM*	-14.1%	-7.4%	?
CCOc1ccccc1N(C)C(=O)Cn1nc(Cc2ccncc2)c2ccccc2c1=O	-17.1%	?	·	·	·
Cc1cc(NC(=O)CCC(=O)N(Cc2ccccc2)C(C(=O)NC2CCCC2)c2ccco2)no1 (stereo not given)	-17.2%	?	-20.9%	-18.6%	-10.9
O=C(NCc1ccc(F)cc1)c1cc(C2CCCCN2S(=O)(=O)c2ccccc2)on1 (stereo not given)	?	?	4.5%	-0.8%	26.8
O=C(Nc1nc(-c2ccccn2)cs1)c1cc(Cl)ccc1[N+](=O)[O-]	0.82µM*	1.46µM*	?	?	57.8
Cc1noc(C)c1C(=O)N1CCC2(CCCN(c3ccccc3)C2)CC1	5.0%	?	·	·	·
Cc1ccc(S(=O)(=O)N(C)Cc2nc(-c3ccc(Br)cc3)no2)cc1	?	18.4µM*	-14.6%	2.4%	43.5
COc1ccc(NC(=O)c2cn(-c3ccccc3)nc2-c2cc3ccccc3o2)cc1	16.4µM*	20.6µM*	-9.4%	-11.1%	-2.1
N#Cc1cc([N+](=O)[O-])ccc1Oc1cccc(/C=N/NC(=O)c2cccc(Cl)c2)c1	?	20.6µM*	-24.7%	-23.8%	?
Cc1ccc(S(=O)(=O)N2CCN(C3CC4CCC3C4)CC2)cc1 (stereo not given)	?	?	13.9%	0.0%	5.4
COc1cc(S(=O)(=O)Nc2cccnc2)ccc1F	-2.7%	-6.8%	-2.2%	-0.4%	6.1
CC1=CC(C)(C)Nc2ccc(Cc3ccc4c(c3)C(C)=CC(C)(C)N4)cc21	20.6µM*	20.6µM*	-17.4%	-15.1%	-5.5
O=C(NN=Cc1c(O)ccc2ccccc12)c1ccncc1	4.61µM*	3.66µM*	?	?	91.1
O=C(NCc1ccccc1F)c1ccc2c(c1)OCCO2	2.0%	7.0%	3.4%	-8.1%	2.4
